This note sets out measurements from PubChem BioAssay (NCATS).

Inconclusive results are not listed. The source made the active and inactive calls. The call rests on the fitted dose curve; in most records, active means well fitted curve in the direction sought with a large enough effect; inconclusive means small, poorly fitted or top-dose-only effect, or another doubt; inactive means no such curve, though single readings can be large; an effect the other way counts as inactive or inconclusive.

Assay [1] can be described thus: Quantitative High-Throughput drug screen in 47 multiple myeloma cell lines against the NCATS MIPE library collection: ARD_JJKsccE7 cell viability assay (AID 1918929). A digest of the protocol: (§1)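 Myeloma cells (500 per well) were exposed to MIPE 4.0 compounds by pin transfer and incubated 48 hours at 37C, 5% CO2. Viability was read as ATP by CellTiter-Glo luminescence, normalised to DMSO (100%) and media-only (0%) wells.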

Assay [2] is described as follows: Quantitative High-Throughput drug screen in 47 multiple myeloma cell lines against the NCATS MIPE library collection: Karpas620_DSMZ cell viability assay (AID 1918959). Further: nearly all actives have a fitted effect of over 30% in size. A digest of the protocol:
(§2)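 Relative luminescence from CellTiter-Glo served as the viability signal, referenced to DMSO-treated (100%) and cell-free medium (0%) controls. Treatment lasted 48 hours at 37C with 500 cells per well.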

A short description of assay [3]: Quantitative High-Throughput drug screen in 47 multiple myeloma cell lines against the NCATS MIPE library collection: KMM1_JCRB cell viability assay (AID 1918960). Further: nearly all actives have a fitted effect of over 30% in size. A digest of the protocol:
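Viability screen: myeloma cells (500/well) incubated 48 h at 37 °C, humidified 5% CO2, with pinned library compounds; CellTiter-Glo added, luminescence read; DMSO wells set 100%, medium-only wells 0%.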

A short description of assay [4]: Quantitative High-Throughput drug screen in 47 multiple myeloma cell lines against the NCATS MIPE library collection: KHM11_PLB cell viability assay (AID 1918962). Further: nearly all actives have a fitted effect of over 35% in size. An outline of the steps: as §2
Assay [5] can be described thus: Quantitative High-Throughput drug screen in 47 multiple myeloma cell lines against the NCATS MIPE library collection: JIM3_ECACC cell viability assay (AID 1918963; further: nearly all actives have a fitted effect of over 35% in size). An outline of the steps:
as §2

Assay [6] is described as follows: Quantitative High-Throughput drug screen in 47 multiple myeloma cell lines against the NCATS MIPE library collection: JIM1_ECACC cell viability assay (AID 1918964). An outline of the steps:
as §1

The nature of assay [7]: Quantitative High-Throughput drug screen in 47 multiple myeloma cell lines against the NCATS MIPE library collection: INA6_PLB cell viability assay (AID 1918965; further: nearly all actives have a fitted effect of over 55% in size). An outline of the steps: as §2
The nature of assay [8]: Quantitative High-Throughput drug screen in 47 multiple myeloma cell lines against the NCATS MIPE library collection: H1112_PLB cell viability assay (AID 1918967; further: nearly all actives have a fitted effect of over 30% in size). An outline of the steps: as §1
The nature of assay [9]: Quantitative High-Throughput drug screen in 47 multiple myeloma cell lines against the NCATS MIPE library collection: Karpas25_ECACC cell viability assay (AID 1918968; further: nearly all actives have a fitted effect of over 35% in size). A digest of the protocol:
as §1

Assay [10] can be described thus: Quantitative High-Throughput drug screen in 47 multiple myeloma cell lines against the NCATS MIPE library collection: KMS27_JCRB cell viability assay (AID 1918970). Further: nearly all actives have a fitted effect of over 30% in size. An outline of the steps:
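Luminescent ATP read-out (CellTiter-Glo, 5 min at room temperature) after 48 h compound exposure of 500 KMS27_JCRB cells per well; DMSO wells define full viability and media-only wells zero.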

Assay [11] is described as follows: Quantitative High-Throughput drug screen in 47 multiple myeloma cell lines against the NCATS MIPE library collection: KMS12BM_JCRB cell viability assay (AID 1918971). Further: nearly all actives have a fitted effect of over 35% in size. An outline of the steps:
(§3)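 Steps: seed 500 cells per well; pin-transfer MIPE 4.0 library; incubate 48 h at 37C, 5% CO2, humidified; add CellTiter-Glo, 5 min room temperature; read luminescence.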

Assay [12] can be described thus: Quantitative High-Throughput drug screen in 47 multiple myeloma cell lines against the NCATS MIPE library collection: KMS12PE_JCRB cell viability assay (AID 1918972). Further: nearly all actives have a fitted effect of over 30% in size. An outline of the steps:
as §2

A short description of assay [13]: Quantitative High-Throughput drug screen in 47 multiple myeloma cell lines against the NCATS MIPE library collection: KMS21BM_JCRB cell viability assay (AID 1918974). Particulars: ATP luminescence, 48 h; viability: at 45.8 µM (top of the series) unless noted. A digest of the protocol:
as §1

Assay [14] in a line: Quantitative High-Throughput drug screen in 47 multiple myeloma cell lines against the NCATS MIPE library collection: NCIH929_DSMZ cell viability assay (AID 1918978). Further: nearly all actives have a fitted effect of over 35% in size. A digest of the protocol: (§4)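 Readout: median RLU from CellTiter-Glo after 5 min at room temperature. Preceding step was 48 h drug treatment of 500 cells/well at 37 °C, 5% CO2, with DMSO-only and media-only control wells.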

Assay [15] is described as follows: Quantitative High-Throughput drug screen in 47 multiple myeloma cell lines against the NCATS MIPE library collection: Karpas417_ECACC cell viability assay (AID 1918961). Particulars: Karpas417 myeloma viability, CellTiter-Glo ATP luminescence, 48 h; viability (% of DMSO): at 45.8 µM (top of the series). A digest of the protocol: as §2
In general terms: Cellular ATP, detected with luciferase, serves as a proxy for viable cell number.

The nature of assay [16]: Quantitative High-Throughput drug screen in 47 multiple myeloma cell lines against the NCATS MIPE library collection: KMS20_JCRB cell viability assay (AID 1918973). Further: nearly all actives have a fitted effect of over 45% in size. An outline of the steps: as §1
Assay [17] in a line: Quantitative High-Throughput drug screen in 47 multiple myeloma cell lines against the NCATS MIPE library collection: KMS26_JCRB cell viability assay (AID 1918975). Further: nearly all actives have a fitted effect of over 45% in size. An outline of the steps: as §3
Assay [18] can be described thus: Quantitative High-Throughput drug screen in 47 multiple myeloma cell lines against the NCATS MIPE library collection: MMM1_PLB cell viability assay (AID 1918976). Further: nearly all actives have a fitted effect of over 35% in size. An outline of the steps:
as §4

The nature of assay [19]: Quantitative High-Throughput drug screen in 47 multiple myeloma cell lines against the NCATS MIPE library collection: MOLP8_DSMZ cell viability assay (AID 1918977). Further: nearly all actives have a fitted effect of over 45% in size. A digest of the protocol:
as §4

A short description of assay [20]: Quantitative High-Throughput drug screen in 47 multiple myeloma cell lines against the NCATS MIPE library collection: JJN3_DSMZ cell viability assay (AID 1918966; further: nearly all actives have a fitted effect of over 50% in size). An outline of the steps: as §1
Potency means the concentration at half of the fitted maximal effect.

On to `O=C(NCc1ccncc1)C12C[C@H]3C[C@@H](C1)CC(c1ccc(Cl)cc1)(C3)C2`, for which the Potency in [1] was 18.7 µM (active); in assay [2] it was 9.35 µM (active); in assay [3], 23.5 µM (active); in assay [5] it was 23.5 µM (active); in assay [6] it was 13.2 µM (active); in [7] it was 20.9 µM (active). Also, the Potency in assay [8] was 13.2 µM (active); in [9], 20.9 µM (active); in [10], 8.33 µM (active); in [11], 20.9 µM (active); in [12], 26.4 µM (active); in assay [13], 13.2 µM (active). In addition, the Potency entry in assay [4] and in [14] was “inactive” each time.
With `NC1=N[C@@]2(c3cc(NC(=O)c4ccc(F)cn4)ccc3F)COC[C@@H]2CS1`, the Potency is 1.87 µM (active) in [1]; 0.418 µM (active) in assay [2]; 3.32 µM (active) in [3]; 13.2 µM (active) in assay [4]; 0.935 µM (active) in assay [6]; 14.8 µM (active) in [7]. The Potency in [8] is 10.5 µM (active); in assay [10], 0.264 µM (active); in assay [12] it was 1.05 µM (active). In addition, the viability (% of DMSO) in assay [15] is 105% (active). In assay [11], the Potency result was “inactive”.
`CC1(C)S[C@H]2[C@H](NC(=O)[C@@H](N)c3ccc(O)cc3)C(=O)N2[C@@H]1C(=O)O`: the Potency in [1] is 4.69 µM (active); in [2] it was 14.8 µM (active); in assay [3], 2.09 µM (active); in assay [15] it was 1.66 µM (active); in [6], 7.43 µM (active); in assay [7], 20.9 µM (active). Moreover, the Potency was 4.69 µM (active) in assay [9], 0.935 µM (active) in assay [10], 4.18 µM (active) in assay [12] and 0.296 µM (active) in assay [13]. In addition, the Potency entry in [5] and in assay [8] was “inactive” throughout.
As to `O=C(Nc1ccccc1-c1cn2c(CN3CCNCC3)csc2n1)c1cnc2ccccc2n1`, the Potency result in [1], in assay [2], in [3], in assay [10] and in assay [12] was “inactive” in each case. Besides, the Potency in assay [4] is 8.33 µM (active); in assay [5], 33.2 µM (active); in [6], 2.96 µM (active); in assay [7] it was 9.35 µM (active); in [8] it was 9.35 µM (active); in [9], 5.9 µM (active). Also, the Potency in [16] was 2.96 µM (active); in assay [17], 9.35 µM (active); in [18], 10.5 µM (active); in [19] it was 9.35 µM (active); in [14], 7.43 µM (active).
On to `Nc1nc(F)nc2c1ncn2[C@@H]1O[C@H](COP(=O)(O)O)[C@@H](O)[C@H]1O`, for which the Potency is 0.0019 µM (active) in assay [1]; 18.7 µM (active) in assay [2]; 4.18 µM (active) in [15]; 13.2 µM (active) in [9]; 16.6 µM (active) in [11]. In addition, the Potency result in assay [3], in assay [5], in [7], in [8], in assay [10] and in assay [17] was “inactive” each time.
In the case of `O=C1c2ccccc2-[n+]2ccc3c([nH]c4ccccc43)c21`, the Potency in assay [1] is 7.43 µM (active); in assay [2] it was 3.72 µM (active); in assay [3], 3.72 µM (active); in [15], 8.33 µM (active); in assay [4] it was 2.35 µM (active); in [6] it was 3.72 µM (active). Besides, the Potency in [7] was 1.18 µM (active); in assay [20], 1.48 µM (active); in assay [8], 5.26 µM (active); in assay [9], 0.418 µM (active); in assay [10] it was 2.64 µM (active); in [11] it was 2.09 µM (active). Moreover, the Potency is 5.26 µM (active) in assay [12]; 1.05 µM (active) in assay [16]; 2.35 µM (active) in assay [17]; 1.32 µM (active) in assay [18]; 1.48 µM (active) in assay [19].
